The list is not random: actives were taken first. Their share in the collection is about 1.4%.
TCR activator: activators of T cell receptors | AID 504894 | 330,000 tested, under 10 active | Potency, µM (highest dose often 9.22 µM), inactives show at the top dose activation of IL-2 secretion, hits mostly activators | primary human leukocytes, anti-CD3, IL-2 HTRF, 48 h; further: % of control where 0% means no effect
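Using a-CD3 beads without co-stimulation, primary human leukocytes were exposed to compounds for 48 hr. An HTRF IL-2 kit measured the cytokine, with europium-to-d2 energy transfer producing emission at 665nm upon 320nm excitation.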
N370S GC: N370S glucocerebrosidase modulation, Gaucher chaperone candidate. P04062. N370S GC spleen homogenate, 4MU-glucoside fluorescence. Potency, µM (series often up to 59.4 µM), inactives show at the highest dose activity change, negative = inhibition, actives largely listed as inhibitors. 0.092% of 330,000 active. AID 2101;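 further: potency means the concentration at half of the fitted maximal effect; 0% = full enzyme activity and -100% = no enzyme basal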
BRCA1 expr up: activators of BRCA1 expression. Potency, µM (doses to about 46.1 µM), for inactives: at the top dose activation, most hits filed as activators. MCF7-BRCA1-FFLuc reporter, luminescence, 48 h; response scale: scaled: vehicle 0%, 10 µM genistein 100%. 1.1% of 380,000 active; further: potency means the concentration at half of the fitted maximal effect; nearly all actives have a fitted effect of over 80% in size
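MCF7-BRCA1-FFLuc, 2000 cells/well; 2 h attach, 37 °C/5% CO2; compound 48 h; luciferase substrate 15 min; luminescence end-point. Norm. to genistein 10 microM max activation and DMSO; concentration-response curves fitted.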
TSHR antagonist: blocks TSH signaling through the human TSH receptor; P16473; TSHR-expressing cells, TSH-stimulated cAMP HTRF, 2 h; stronger effect = lower value; activity change, negative = inhibition, % at 11.5 µM; 0.2% of 330,000 active;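 active means activity change below a set negative limit, meaning inhibition stronger than a set level, cut at about -70% in these data; inconclusive means activity change between two set negative limits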; further: on the % scale 0 is the no-effect control and ±100 the full control effect
Target sequence (P16473 whole entry, looked up): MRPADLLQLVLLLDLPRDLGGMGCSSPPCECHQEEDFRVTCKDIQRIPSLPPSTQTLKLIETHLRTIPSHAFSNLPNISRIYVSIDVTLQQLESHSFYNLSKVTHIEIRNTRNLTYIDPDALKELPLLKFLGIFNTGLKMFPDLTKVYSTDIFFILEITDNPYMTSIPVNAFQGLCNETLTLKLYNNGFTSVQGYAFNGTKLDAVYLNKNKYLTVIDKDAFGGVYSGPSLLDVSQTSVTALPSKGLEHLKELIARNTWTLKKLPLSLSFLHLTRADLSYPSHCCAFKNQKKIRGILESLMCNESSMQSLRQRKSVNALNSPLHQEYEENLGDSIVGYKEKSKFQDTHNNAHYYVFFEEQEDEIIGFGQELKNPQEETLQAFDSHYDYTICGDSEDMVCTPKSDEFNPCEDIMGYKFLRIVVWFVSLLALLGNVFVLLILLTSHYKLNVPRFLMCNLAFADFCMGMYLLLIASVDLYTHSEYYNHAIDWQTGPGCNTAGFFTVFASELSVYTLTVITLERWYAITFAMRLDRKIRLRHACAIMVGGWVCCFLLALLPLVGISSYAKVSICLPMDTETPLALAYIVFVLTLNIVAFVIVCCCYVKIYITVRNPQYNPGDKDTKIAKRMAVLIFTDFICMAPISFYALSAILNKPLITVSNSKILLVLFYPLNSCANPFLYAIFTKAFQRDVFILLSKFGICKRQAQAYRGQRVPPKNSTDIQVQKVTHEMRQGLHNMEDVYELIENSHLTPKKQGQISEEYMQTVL
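Read-out is FRET at 665 nm (cryptate excitation 337 nm) from a cryptate-tagged anti-cAMP antibody, competed by cell cAMP against cAMP-d2. Compounds are tested on freshly harvested TSHR cells challenged with 4nM TSH (EC80) for 2 hours at 37 deg C.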
p53 reactivation: re-activators of mutant p53 | H1299 p53-A138V BP100-luciferase reporter, luminescence, 24 h | Potency, µM (highest dose often 92.2 µM), for inactives: at the highest dose activity change, positive = activation, actives largely listed as activators | 0.063% of 320,000 active; further: potency means the concentration at half of the fitted maximal effect; % of control where 0% means no effect; nearly all actives have a fitted effect of over 45% in size
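H1299 (p53-null), stable ts p53-A138V + BP100-Luc; 1000 cells/well, Opti-MEM/10% FBS; cpd 4 pt, 1:5; 24 h, 37 deg C, 5% CO2; detection reagent 10 min RT; luminescence.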
GLS inh: glutaminase GLS (human) inhibition; 0.21% of 410,000 active; Potency, µM (top dose mostly 45.5 µM), for inactives: at the top dose activity change, negative = inhibition, actives largely listed as inhibitors; GLS enzymatic activity, qHTS titration; AID 624170; O94925; further: potency means the concentration at half of the fitted maximal effect; on the % scale 0 is the no-effect control and ±100 the full control effect
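hKGA; 45 mM KH2PO4 pH 8.2 + 0.02% Tween-20; cpd via pin tool; 1 mM Gln soln; GluOx/HRP/Amplex Red; RT 30 min; fluor. t0 & final.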
Numbers without * were called inactive; ? = inconclusive; nt = not tested or not shown; [ ] = remark or other dose. Unless noted, the call rests on the fitted dose curve; in most records, active means well fitted curve in the direction sought with a large enough effect; inconclusive means small, poorly fitted or top-dose-only effect, or another doubt; inactive means no such curve, though single readings can be large; an effect the other way counts as inactive or inconclusive.

SMILES	TCR activator	N370S GC	BRCA1 expr up	TSHR antagonist	p53 reactivation	GLS inh
COc1ccc(-c2ccc(NC(=O)c3ccc(Br)o3)cc2)nn1	5%	-8%	4µM*	11	28%	3%
O=C(Nc1ccc(NC(=O)c2ccco2)cc1)c1ccco1	1%	?	10µM*	-12	-5%	0%
COCC1=C(C(=O)OC(C)OC(=O)OC(C)C)N2C(=O)C(NC(=O)/C(=N/OC)c3csc(N)n3)[C@H]2SC1 (stereo partly drawn)	nt	nt	nt	nt	nt	-2%
Nc1nc(-c2cccc(F)c2)cs1	-6%	-1%	11µM*	-17	-4%	-8%
COC(=O)N/N=C/c1ccc(Oc2ccccc2)cc1	6%	0%	10µM*	2	12%	-7%
COc1cccc(NC(=O)N2CCc3ccccc3C2)c1	-2%	-15%	11µM*	-41	3%	-10%
Cn1/c(=N\NC(=O)c2ccccc2Cl)sc2ccccc21	13%	-2%	11µM*	6	?	13%
CCCc1cc(=O)[nH]c(SCC(=O)Nc2nc3ccc(OCC)cc3s2)n1	-1%	5%	25%	-9	0%	1%
CCCCN1C(=O)/C(=C/C=C2/CC(C)(C)CN2C)SC1=S	8%[46.1 µM]	?	10µM*	-13	?	-2%
CCCN1CNc2c(c(=O)[nH]c(=S)n2CCc2cc(C)ccc2C)C1	nt	nt	0%	nt	nt	nt
S=C(c1ccc(-c2cccc(Cl)c2)o1)N1CCCCC1	9%	11%	?	-11	?	?
CCOC(=O)CSC1=Nc2ccccc2C2=NC(CC(=O)NCc3ccc(OC)cc3)C(=O)N12 (stereo not drawn)	7%	-9%	-1%	3	5%	2.2µM*
CCCCCCCCCC[n+]1ccc(/C=C/c2ccc(N(C)C)cc2)c2ccccc21	nt	nt	-80%	nt	nt	nt
Nc1nc(SCc2ccccc2)sc1C(=O)N1CCCCC1	nt	nt	2.2µM*	nt	nt	-2%
CN1CC2(Cc3cc([N+](=O)[O-])ccc31)C(=O)OC(C)(C)OC2=O	nt	nt	22%	nt	nt	nt
N#C/C(=N\Nc1ccc(Cl)cc1)C(N)=S	-1%	-7%	-54%	-29	21%	18%
Cc1sc2ncnc(N3CCC(C(=O)NNC(=O)COc4ccc(Cl)cc4)CC3)c2c1C	5%	nt	-28%	nt	nt	1%
O=S(=O)(c1ccccc1)N1CCN(c2nc3ccccc3s2)CC1	-2%	8%	44%	6	9%	-2%
CC(=O)Nc1ccc(S(=O)(=O)Nc2ccc([N+](=O)[O-])cc2)cc1	nt	16µM*	nt	nt	nt	-12%
CCC(C(=O)C(C)C(O)C(C)CCc1ccc(C)c(O)c1C(=O)O)C1OC(CC)(C2CC[C@@](O)(CC)C(C)O2)CC1C (stereo partly drawn)	nt	-5%	nt	nt	nt	-23%
O=C(NCc1cccs1)c1ccccc1	-6%	26%	18%	-5	2%	-4%
Fc1ccccc1CSc1nnc(-c2cccs2)o1	-9%	21%	4µM*	-25	?	-1%
COc1ccccc1NC(=O)Nc1nnc(CC(=O)Nc2ccccc2)s1	nt	-12%	nt	-8	5%	nt
CC(C)C(=O)Nc1ccc(NC(=O)c2ccccn2)cn1	0%	-2%	2.5µM*	-2	1%	3%
CN(CC(=O)Nc1cccc(F)c1)C(=O)CCCNC(=O)c1ccc(Cl)cc1	-2%	19%	11µM*	7	?	12%
SMILES	TCR activator	N370S GC	BRCA1 expr up	TSHR antagonist	p53 reactivation	GLS inh
Cc1nn2c(=O)cc(COC(=O)c3ccc(NC(=O)CCc4ccccc4)cc3)nc2s1	nt	nt	nt	nt	nt	3%
CCOc1ccccc1-c1ccc(C(=O)O)o1	nt	-4%[136 µM]	nt	nt	nt	nt
O=C(CNC(=O)C1CCCCC1)OCc1ccccc1	nt	nt	1%	nt	nt	nt
Nc1ccc2c(c1)C(=O)c1cc(N)c(Cl)cc1-2	9%	nt	-23%	nt	nt	-20%
Cn1c(=O)c2c(nc(N/N=C/c3ccncc3)n2Cc2ccccc2)n(C)c1=O	0%	-27%	-8%	-14	-1%	13µM*
COc1cc2nc(N3CCCN(C)CC3)nc(NC3CCN(Cc4ccccc4)CC3)c2cc1OC	nt	nt	-70%	-19	nt	nt
CCSc1ncc(Cl)c(C(=O)Nc2ccc(S(=O)(=O)N(C)c3ccccc3)cc2)n1	nt	nt	nt	nt	nt	-3%
Cc1ccc(NC(=O)Nc2ccon2)cc1	-2%	-10%	?	-7	nt	-3%
Cn1cc([N+](=O)[O-])c(C(=O)Nc2ccc(-c3nc4ccccc4[nH]3)cc2)n1	0%[46.1 µM]	22%	7.9µM*	-3	?	28%
COc1ccc2oc(=N)c(C(=O)Nc3ccccc3Cl)cc2c1	-3%	8%	4.5µM*	1	nt	0%
Cc1cc(C(=O)CSc2nnnn2C)c(C)n1Cc1ccco1	-4%	-17%	4.5µM*	1	14%	-5%
CCOCCCNC(=O)c1ccc2c(c1)ncn2C1CCCC1	-3%	-14%	?	0	?	-3%
CCOc1ccc(NC(=O)Nc2ccon2)cc1	3%	4%	10µM*	10	?	-2%
O=C(CSc1nc2ccccc2[nH]1)Nc1ccc2c(c1)OCCO2	-19%	8%	10µM*	-6	?	-5%
COc1cccc(NC(=O)c2ccc(CN3CCOCC3)cc2)c1	5%	-2%	11µM*	1	?	-6%
COc1ccc(NC(=O)c2ccccc2OCC(=O)Nc2ccc(Br)cc2)cc1	nt	nt	-2%	nt	nt	nt
CCOC(=O)[C@H](CCc1ccccc1)N[C@@H](C)C(=O)N(CC(=O)O)C1Cc2ccccc2C1	nt	nt	nt	nt	nt	4%
CCOc1cc(CNc2ccc(O)cc2)ccc1OCc1ccc(Cl)cc1	nt	nt	nt	nt	nt	14%
CC(C)Cn1cnc2c(SCc3ccccc3F)nc(N)nc21	5%	nt	5.6µM*	nt	nt	-3%
c1ccc2c(CSc3nnc(-c4ccncc4)o3)cccc2c1	-4%	-5%	5%	7	-7%	1%
CC(C)Oc1cccc(C(=O)Nc2ccc3oc(-c4ccccc4)nc3c2)c1	nt	nt	nt	nt	nt	3%
O=C(/C=C/c1ccc(C(F)(F)F)cc1)OC(C(=O)NC1CC1)c1ccccc1 (stereo not drawn)	nt	nt	-3%	nt	nt	nt
O=C(Nc1nc(-c2ccc(-c3ccccc3)cc2)cs1)C1=COCCO1	-3%[46.1 µM]	-2%	-25%	-17	11%	2%
O=C(CSc1ncccn1)Nc1ccc2c(c1)CCC2	-4%	2%	8.9µM*	-1	10%	-4%

Source: PubChem BioAssay
